Pf growth 96h: P. falciparum growth inhibition at 96 hour, primary screen for plastid delayed-death inhibitors; AID 504834; 320,000 tested, 6.9% active; P. falciparum luciferase reporter growth, 96 h; Potency, µM (top dose mostly 28.7 µM), for inactives: at the top dose activity change, negative = inhibition, usual class: inhibitors; further: on the % scale 0 is the no-effect control and ±100 the full control effect
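Two parasite generations (96 h, 37 C, 5% CO2) of compound exposure in infected erythrocytes (0.05% parasitemia, 2% hematocrit). Luciferase-reporter P. falciparum; decreased luminescence indicates inhibited growth, aimed at apicoplast-acting delayed death.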
SARS PLP yeast: blocks SARS-CoV papain-like protease in a yeast assay; S. cerevisiae expressing SARS-CoV PLpro, growth rescue; Potency, µM (top dose mostly 32.9 µM), for inactives: at the highest dose activity, positive = growth rescue, most hits filed as activators; 330,000 tested, 0.19% active; AID 485353; calls by dose curve; further: 0% is about no effect; nearly all actives have a fitted effect of over 55% in size
Sm TGR inh: S. mansoni TGR enzyme inhibition | purified TGR, DTNB reduction, TNB absorbance 405 nm | Potency, µM (highest dose often 114 µM), without a hit: at the top dose activity change, negative = inhibition, actives largely listed as inhibitors | 360,000 tested, 3% active; further: on the % scale 0 is the no-effect control and ±100 the full control effect; nearly all actives have a fitted effect of over 60% in size
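Kinetic colorimetric format: TGR-catalysed, NADPH-driven DTNB reduction monitored via TNB absorbance. Enzyme dispensed at 20 nM; compound exposure 15 min at room temperature before reaction start.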
Pf growth 48h: inhibits P. falciparum growth in the first generation, 48 h; 310,000 tested, 5.9% active; P. falciparum luciferase growth in erythrocytes, 48 h; AID 504832; Potency, µM (titrated, usually from 28.7 µM), for the others: at the highest dose activity change, negative = inhibition, most hits filed as inhibitors; further: on the % scale 0 is the no-effect control and ±100 the full control effect
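Compounds are pin-transferred into medium, infected erythrocytes (2% hematocrit, 0.1% parasitemia final) are added, and plates sit one parasite generation at 37 C in 5% CO2. Detection reagent is then added and luminescence measured.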
Numbers without * were called inactive; u = inconclusive; x = not tested or not shown; [ ] = remark or other dose. A selection: hits, their analogues and other compounds. The true share with any hit is near 12%. Unless noted, the call rests on the fitted dose curve; in most records, active means well fitted curve in the direction sought with a large enough effect; inconclusive means small, poorly fitted or top-dose-only effect, or another doubt; inactive means no such curve, though single readings can be large; an effect the other way counts as inactive or inconclusive. Potency means the concentration at half of the fitted maximal effect.

SMILES	Pf growth 96h	SARS PLP yeast	Sm TGR inh	Pf growth 48h
CCOC(=O)C1=CC[C@]2(C)c3c(c4ccccc4n3C)C(=O)C1N2C	u	6%	-26%	13µM*
O=C(O)c1ccc(S(=O)(=O)N(Cc2ccccc2)Cc2ccccc2)cc1	42%	0%	11%	11%
COc1cc(OC)cc(-c2c(-c3cccs3)c3cc(-c4ccc(OC)c(F)c4)ccc3n2C)c1	u	-8%	1%	u
CC(C)(C)c1ccc(C(=O)NNC(=S)NCc2ccco2)cc1	-4%	1%	-2%	-20%
COc1cc2c(cc1OC)CN(C(=O)CN1CCN(S(=O)(=O)c3ccc(C)c(C)c3)CC1)CC2	13µM*	-3%	-18%	u
CCCn1c(N2CCN(CC(=O)c3c(C)n(C)c4ccc(OC)cc34)CC2)nc2c1c(=O)[nH]c(=O)n2C	2.1µM*	-6%	-23%	u
Cc1cc(N/N=C/c2ccc(N(C)C)cc2)nc(NCc2ccccc2)n1	u	0%	-2%	u
Cc1ccc(-n2nnnc2SCC(=O)Nc2ccccc2N2CCCCC2)cc1C	u	9%	0%	2.3µM*
Cc1noc(C)c1COc1ccccc1C(=O)N(C)CC(=O)Nc1ccc(F)cc1	2%	-5%	1%	-3%
CCN(CC)C(=O)Cn1cc(C(=O)C(=O)NCc2ccco2)c2ccccc21	13%	-1%	40µM*	u
O=C(NCC1CCN(Cc2cccc(Cl)c2)CC1)C1CCCN(c2ncnc3c2nc2n3CCCCC2)C1 (stereo not drawn)	-19%	-6%	-18%	u
CC1CCc2c(cc(-c3ccccc3)n2-c2ccc(C(=O)NC(C)C)cc2)C1 (stereo not drawn)	x	x	8%	x
Fc1ccc(C(Nc2ccccn2)c2c[nH]c3ccccc23)cc1 (stereo not drawn)	u	-3%	2.8µM*	u
CN(C)S(=O)(=O)c1ccc2c(c1)N(CC(=O)NCc1ccc(F)cc1)C(=O)CS2	x	x	10%	x
Cn1cc(CNC(=O)C2CCC(=O)N(Cc3ccccc3F)C2)cn1 (stereo not drawn)	u	1%	6%	2%
COc1ccccc1OCc1nnc(SCC(=O)NCc2ccco2)n1Cc1ccco1	43%	6%	16µM*	-18%
Oc1[nH]c2ccc(Br)cc2c1N=NC(=S)N1CCOCC1	0.41µM*	-1%	20%	0.83µM*
CCCCN(CC)CCNC(=O)c1cn(C)c(=O)c2c1c1ccccc1n2C	0%	0%	-12%	-6%
Cc1ccc(-c2cn(CCC(=O)O)c(-c3ccc(Cl)nc3)n2)cc1	52%	-5%	0%	31%
O=C(Nc1ccccc1-c1ccccc1)c1cccc([N+](=O)[O-])c1	9.3µM*	-14%	19%	u
CCOC(=O)Cc1ncccc1C(=O)Nc1ccc(Oc2ccccc2)cc1	12µM*	-2%	-3%	8.3µM*
CC1C(=O)N2CCCc3cc(NC(=O)C(=O)NCc4ccc5c(c4)OCO5)cc1c32 (stereo not drawn)	7.4µM*	1%	-5%	8.3µM*
CC(=O)Nc1ccc(S(=O)(=O)N(C)CC(=O)OCC(=O)N2CCN(C(=O)c3ccco3)CC2)cc1	30%	0%	50µM*	25%
Cc1c(C(=O)N(CC(C)C)c2c(N)n(Cc3ccccc3)c(=O)[nH]c2=O)sc2nc3n(c(=O)c12)CCC3	u	2%	-4%	8.3µM*
O=C(NCc1n[nH]c(=S)n1-c1ccc([N+](=O)[O-])cc1)c1ccc(S(=O)(=O)N2CCOCC2)cc1	6.6µM*	-5%	-1%	6%
SMILES	Pf growth 96h	SARS PLP yeast	Sm TGR inh	Pf growth 48h
Cc1ccc(C)c2sc(NC(=O)c3ccc(S(=O)(=O)N4CCC(C)CC4)cc3)nc12	x	x	8%	x
NC(=S)N/N=C\c1c(OCc2ccccc2Cl)ccc2ccccc12	42%	11%	7%	10µM*
Cc1ccc(S(=O)(=O)N2CCCCC2)cc1NC(=O)C1=NN(c2ccccc2)C(=O)CC1	u	-2%	2%	u
O=C(Nc1ccc2nc(-c3ccco3)c(-c3ccco3)nc2c1)N1CCCCCC1	10%	-5%	0.71µM*	u
COc1cccc(Nc2nc(CN3CCOCC3)nc3sc4c(c23)CCCC4)c1	u	11%	0%	15µM*
COc1ccc(OC)c(S(=O)(=O)NCc2ccc3c(c2)CCN3C(=O)c2cccc(C)c2)c1	x	x	1%	x
Cn1c(=O)n(Cc2ccc(F)cc2)c(=O)c2c1nc1n2CCCN1Cc1ccccc1	1.3µM*	2%	0%	2.1µM*
C=CCc1cc(C=C2C(=O)NC(=O)NC2=O)cc(OC)c1OCc1ccc(C(=O)O)cc1	-1%	1%	u	3%
CN1c2ccccc2C(C)(C)C12CCCC(=O)N2 (stereo not drawn)	15%	4%	20µM*	u
COc1ccccc1C(=O)NCC(=O)N/N=C/c1cc(Br)ccc1OC(=O)/C=C\c1ccco1	u	-8%	-20%	38%
Cc1c(C)n(Cc2ccccc2)c2ccc(C(=O)OCCCN(C)C)cc12	4.1µM*	0%	31%	u
OC(COc1ccccc1)Cn1c2ccccc2c2ccccc21 (stereo not drawn)	196%	-70%	10%	u
CCN(CC)CCCNC(=O)CN1C(=O)CCn2nc(-c3cn(C)c4ccccc34)cc21	x	x	-3%	x
O=C(CCCCCN1C(=O)CCC1=O)Nc1ccc(Br)cc1F	1µM*	-3%	-17%	19%
CC(C)c1nn2c(=O)cc(COC(=O)c3cccc(NC(=O)COc4ccc(F)cc4)c3)nc2s1	x	x	1%	x
CCOC(=O)NC(=O)CSc1nc(C)cc(C)c1C#N	9.3µM*	-3%	u	148%
CCn1c(SCc2ccccc2Cl)nc(=O)c2c(C(=O)OC)cc(C3CC3)nc21	x	x	1%	x
COCCN1C=C2C(=O)C(C)(OC(=O)c3cccs3)C(=O)C=C2C=C1CCCC(=O)OC (stereo not drawn)	u	3%	-27%	54%
CCCCn1c(CNC(=O)c2cccs2)nc2ccccc21	2.1µM*	-2%	-1%	5.2µM*
O=C(Cc1cccs1)N[C@@H]1c2ccccc2CC[C@H]1OCc1ccccc1	x	1%	x	x
O=C(NC(Cc1c[nH]c2ccccc12)C(=O)O)/C(=C/c1ccc2c(c1)OCO2)NC(=O)c1ccccc1 (stereo not drawn)	49%	1%	-12%	-10%
O=C(NNc1cccc(Cl)n1)C(F)(F)F	2.3µM*	1%	7%	12µM*
Oc1ccc(Br)cc1/C=N/n1c(C2CCCCC2)n[nH]c1=S	-8%	-13%	1%	u
Cc1cccc(NC(=O)c2ccc([N+](=O)[O-])s2)c1C	-85%	-101%	-4%	2.6µM*
CC(=O)Cc1nsc(NC(=O)c2ccc(COc3ccccc3)o2)n1	u	-1%	45µM*	-3%
O=C(/C=C/c1c(F)cccc1Cl)c1ccc(O)cc1	u	-1%	40µM*	4%
Cc1nc2c(-c3ccc(F)cc3)c(C)nn2c(C)c1CCC(=O)NCc1ccc(Cl)cc1	x	x	5%	x

Bioassay records from PubChem BioAssay.
